Results on 25 compounds are retold here after PubChem BioAssay (NCI).

About 83,000 compounds went through this panel and 20% of them were active in at least one assay; those are over-represented in the sample as a whole.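 Interpretation: 100, growth as untreated; towards 0, rising growth inhibition; 0, no net growth; 0 to -100, cell death. Compounds scoring below 10 were considered active.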 Calls of active or inactive are those of the source.

The assay concerns HOP-92 NSCLC. In words: NCI-60 one-dose screen, 48 h (100 = growth as untreated, 0 = no growth, -100 = all killed). The conditions noted are these: 10 µM unless noted.
For the compound `COc1cc2c(c(OC)c1OC)C(=O)CC(c1cccc(NC(=O)c3cc(NC(=O)[C@@H](N)CO)ccc3C)c1)O2` (stereo not given in full), the growth is 114% (inactive).
Regarding `CC(=O)OC[C@@]1(C)C2CC[C@]3(C)C(CC=C4C5CC(C)(C)CC[C@]5(C(=O)Nc5ccc(C)cc5)CC[C@]43C)[C@@]2(C)C[C@@H](OC(C)=O)[C@@H]1OC(C)=O` (stereo not given in full), the growth was 55.8% (inactive).
Regarding `Cc1ccc(C(=O)CSc2nc3ccc(F)cc3c(=O)n2-c2ccc(Cl)cc2)cc1`, the growth is -2.96% (active).
Regarding `COc1ccc(-c2ccnc(SCc3cc4cc(Cl)ccc4[nH]c3=O)n2)cc1`, the growth is -32% (active).
Turning to `COc1cc(-c2ccc(/C=N/NC(=O)c3[nH]c4ccc(Br)cc4c3-c3ccccc3)o2)cc(OC)c1OC`, the growth was 61.7% (inactive).
As to `CC1=C(C(=O)OC(C)C)C(c2cccc(O)c2)NC(=S)N1` (stereo not given), the growth was 110% (inactive).
As for `COc1cccc(COc2ccc(NC(=O)Nc3ccc(Cl)c(C(F)(F)F)c3)cc2)c1`, the growth was 6.12% (active).
In the case of `COc1ccc(C(=O)Nc2n[nH]c(Nc3ccccc3)c2C#N)cc1`, the growth is 125% (inactive).
Take `O=C(c1ccc(OCCN2CCOCC2)cc1)C1[C@H](c2ccc(Cl)cc2)[C@@H](c2ccccc2)NC12C(=O)Nc1ccc(Cl)cc12` (stereo not given in full): the growth is -11.8% (active).
For `O=C(N=Nc1c(O)[nH]c2ccc([N+](=O)[O-])cc12)c1ccc2nc(-c3ccccc3)[nH]c2c1`, the growth was 30.8% (inactive).
As to `CCN(CC)C(=O)N/C(N)=N/c1nc2ccccc2s1`, the growth is 72.2% (inactive).
Next, `Nc1nnc(-c2c[nH]c3ncc(Br)cc23)c(-c2c[nH]c3ccc(F)cc23)n1`: 72.9% (inactive); `O=C(COc1ccc(NC(=O)Nc2ccccc2)cc1)N=Nc1c(O)[nH]c2ccc([N+](=O)[O-])cc12`: -72.4% (active).
As for `CC(=O)Nc1ccc(-n2cnc3cc(-c4ccc(O)cc4)ccc32)cc1C(F)(F)F`, the growth is 44.8% (inactive).
For the compound `CN(C)CCn1c2ccccc2c2nc3cc4ccccc4cc3nc21`, the growth was 43.4% (inactive).
Next, `COc1cc2oc(-c3cccc(C(=O)Nc4cccc([N+](=O)[O-])c4)c3)cc(=O)c2c(OC)c1OC`: 6.73% (active); `Cc1cccc(NC(=O)[C@]23CCC(C)(C)CC2C2=CCC4[C@@]5(C)C[C@@H](O)[C@H](O)[C@@](C)(CO)C5CC[C@@]4(C)[C@]2(C)CC3)c1` (stereo not given in full): -24.8% (active); `O=C(/C=C/c1cccc(OCc2ccccc2)c1)c1nc2ccccc2[nH]1`: 22.7% (inactive).
Turning to `COc1ccc(N2N=C(c3ccc4c(c3)OCO4)CC2c2cccc(NC(=O)CCNS(=O)(=O)c3ccc(Cl)cc3)c2)cc1` (stereo not given), the growth is 32% (inactive).
Next, `CN(C)c1ccnc(CNCCSC2(c3ccccc3)c3ccccc3C=Cc3ccccc32)c1`: -17.2% (active).
Take `CC1=C(C(=O)c2ccccc2)C(c2ccc(-n3cncn3)cc2)n2c(nc3ccccc32)N1` (stereo not given): the growth is 76.1% (inactive).
Turning to `Cc1cnc(C(=O)NNc2nc3cc(F)ccc3n3c(C(=O)N4CC5CC(C4)N5)ccc23)cn1`, the growth is 65.2% (inactive).
Under `CN(C)CCCNC(=O)c1cc(NC(=O)c2cc(NC(=O)c3ccc(C#Cc4ccccc4)cc3)cn2C)cn1C` stands -26% (active).
In the case of `N/C(=N\N=C\c1ccc([N+](=O)[O-])cc1)c1c(N)nc(=S)[nH]c1-c1ccc(Cl)cc1Cl`, the growth was 2.04% (active).
Under `C=C1CCC2C3(C)COC(c4cccc(F)c4)OC3CCC2(C)C1C/C=C1/C(=O)OCC1O` (stereo not given) stands -6.12% (active).
